Measurements from ChEMBL document CHEMBL1961873, “Compounds: GSK PKIS; Assays: Nanosyn kinase panel” (2012).
Where “and” joins values, the source holds several entries; their conditions need not be identical. Equal entries are not always repeated.

Key:
[1] = target: Dual specificity protein kinase CLK3 (Homo sapiens) (UniProt P49761); settings: at 1 µM;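 also: each value is the mean inhibition of CLK3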
[2] = target: Dual specificity tyrosine-phosphorylation-regulated kinase 1A (Homo sapiens) (UniProt Q13627); settings: at 0.1 µM
[3] = target: Dual specificity tyrosine-phosphorylation-regulated kinase 1A (Homo sapiens) (UniProt Q13627); settings: at 1 µM
[4] = target: Dual specificity tyrosine-phosphorylation-regulated kinase 1B (Homo sapiens) (UniProt Q9Y463); settings: at 0.1 µM
[5] = target: Dual specificity tyrosine-phosphorylation-regulated kinase 1B (Homo sapiens) (UniProt Q9Y463); settings: at 1 µM
[6] = target: T1, Dual specificity tyrosine-phosphorylation-regulated kinase 2 (Homo sapiens) (UniProt Q92630); settings: at 0.1 µM
T1 sequence (whole entry): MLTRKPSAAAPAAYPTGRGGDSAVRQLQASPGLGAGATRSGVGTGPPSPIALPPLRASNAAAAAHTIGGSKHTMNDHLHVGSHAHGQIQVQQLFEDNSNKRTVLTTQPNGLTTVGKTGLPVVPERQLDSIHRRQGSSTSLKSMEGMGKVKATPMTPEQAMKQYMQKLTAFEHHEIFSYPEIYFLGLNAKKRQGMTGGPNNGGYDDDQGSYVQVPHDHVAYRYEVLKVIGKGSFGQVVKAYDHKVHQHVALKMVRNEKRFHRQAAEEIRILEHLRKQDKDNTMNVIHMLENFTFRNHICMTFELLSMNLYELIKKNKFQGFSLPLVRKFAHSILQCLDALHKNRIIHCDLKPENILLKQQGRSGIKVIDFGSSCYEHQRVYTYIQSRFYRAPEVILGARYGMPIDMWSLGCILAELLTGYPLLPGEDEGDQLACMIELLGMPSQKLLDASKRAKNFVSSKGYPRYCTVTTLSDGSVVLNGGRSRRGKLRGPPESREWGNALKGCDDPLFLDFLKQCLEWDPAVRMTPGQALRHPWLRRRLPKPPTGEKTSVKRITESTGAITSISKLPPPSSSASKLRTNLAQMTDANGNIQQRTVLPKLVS

[7] = target: T1, Dual specificity tyrosine-phosphorylation-regulated kinase 2 (Homo sapiens); settings: at 1 µM
[8] = target: Glycogen synthase kinase-3 alpha (Homo sapiens) (UniProt P49840); settings: at 0.1 µM
[9] = target: Glycogen synthase kinase-3 alpha (Homo sapiens) (UniProt P49840); settings: at 1 µM
[10] = target: Glycogen synthase kinase-3 beta (Homo sapiens) (UniProt P49841); settings: at 0.1 µM;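 also: values are mean percent inhibition of GSK3B activity, from the GSK Published Kinase Inhibitor Set (PKIS) screening dataset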
Sequence of Glycogen synthase kinase-3 beta (Homo sapiens) (P49841 whole entry, looked up): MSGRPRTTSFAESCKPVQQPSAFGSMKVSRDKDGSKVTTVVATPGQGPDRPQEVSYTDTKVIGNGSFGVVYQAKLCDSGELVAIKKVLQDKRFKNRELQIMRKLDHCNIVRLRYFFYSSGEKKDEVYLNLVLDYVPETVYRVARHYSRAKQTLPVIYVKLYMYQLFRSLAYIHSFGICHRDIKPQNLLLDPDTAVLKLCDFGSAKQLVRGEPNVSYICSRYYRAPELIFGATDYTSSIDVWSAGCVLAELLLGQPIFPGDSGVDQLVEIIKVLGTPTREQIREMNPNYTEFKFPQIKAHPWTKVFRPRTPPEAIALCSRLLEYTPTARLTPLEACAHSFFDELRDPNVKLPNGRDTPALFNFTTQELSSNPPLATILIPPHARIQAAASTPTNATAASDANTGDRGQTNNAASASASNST

Sequence of Dual specificity tyrosine-phosphorylation-regulated kinase 1B (Homo sapiens) (Q9Y463 whole entry, looked up): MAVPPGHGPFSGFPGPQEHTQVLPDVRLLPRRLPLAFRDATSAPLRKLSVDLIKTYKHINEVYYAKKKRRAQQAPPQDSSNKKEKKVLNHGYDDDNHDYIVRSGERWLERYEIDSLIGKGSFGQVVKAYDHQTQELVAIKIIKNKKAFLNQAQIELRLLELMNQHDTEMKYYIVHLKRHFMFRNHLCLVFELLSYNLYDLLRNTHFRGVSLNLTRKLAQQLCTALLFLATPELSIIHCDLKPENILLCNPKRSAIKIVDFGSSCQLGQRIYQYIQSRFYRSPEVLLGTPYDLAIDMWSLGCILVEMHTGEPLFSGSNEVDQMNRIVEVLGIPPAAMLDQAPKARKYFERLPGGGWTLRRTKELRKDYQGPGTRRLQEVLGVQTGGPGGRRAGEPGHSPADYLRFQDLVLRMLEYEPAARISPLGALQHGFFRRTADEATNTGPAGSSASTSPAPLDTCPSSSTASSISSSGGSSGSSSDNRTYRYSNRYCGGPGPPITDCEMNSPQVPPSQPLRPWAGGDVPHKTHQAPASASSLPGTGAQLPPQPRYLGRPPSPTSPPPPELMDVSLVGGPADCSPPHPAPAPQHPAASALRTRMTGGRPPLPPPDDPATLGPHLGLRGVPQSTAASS
Sequence of Glycogen synthase kinase-3 alpha (Homo sapiens) (P49840 2-483 limits assumed): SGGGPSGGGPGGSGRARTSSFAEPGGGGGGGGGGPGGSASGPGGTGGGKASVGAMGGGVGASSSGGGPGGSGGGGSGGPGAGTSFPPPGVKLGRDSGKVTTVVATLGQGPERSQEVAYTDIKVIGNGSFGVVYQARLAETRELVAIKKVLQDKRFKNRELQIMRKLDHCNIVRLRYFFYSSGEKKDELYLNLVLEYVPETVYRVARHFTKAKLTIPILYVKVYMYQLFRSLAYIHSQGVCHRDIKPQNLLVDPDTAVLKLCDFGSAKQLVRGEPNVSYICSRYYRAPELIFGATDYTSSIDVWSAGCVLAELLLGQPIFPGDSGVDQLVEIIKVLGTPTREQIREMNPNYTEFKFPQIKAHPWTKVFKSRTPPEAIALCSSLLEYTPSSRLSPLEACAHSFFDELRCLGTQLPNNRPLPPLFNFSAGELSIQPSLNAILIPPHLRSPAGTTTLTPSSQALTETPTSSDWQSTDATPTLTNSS
Sequence of Dual specificity protein kinase CLK3 (Homo sapiens) (P49761 whole entry, looked up): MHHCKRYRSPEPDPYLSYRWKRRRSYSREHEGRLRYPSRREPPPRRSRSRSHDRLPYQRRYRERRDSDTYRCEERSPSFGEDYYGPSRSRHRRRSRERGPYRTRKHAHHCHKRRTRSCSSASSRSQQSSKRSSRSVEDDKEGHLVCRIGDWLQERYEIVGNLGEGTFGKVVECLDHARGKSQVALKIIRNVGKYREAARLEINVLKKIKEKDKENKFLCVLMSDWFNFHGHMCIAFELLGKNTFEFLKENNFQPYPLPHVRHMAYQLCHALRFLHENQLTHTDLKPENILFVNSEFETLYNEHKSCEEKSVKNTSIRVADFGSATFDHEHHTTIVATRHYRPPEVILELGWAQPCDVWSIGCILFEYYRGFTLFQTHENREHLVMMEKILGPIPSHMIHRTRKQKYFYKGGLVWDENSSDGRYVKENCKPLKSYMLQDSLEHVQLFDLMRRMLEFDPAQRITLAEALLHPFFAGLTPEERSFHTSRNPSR

| Compound | inhibition [1] | inhibition [2] | inhibition [3] | inhibition [4] | inhibition [5] | inhibition [6] | inhibition [7] | inhibition [8] | inhibition [9] | inhibition [10] |
| --- | --- | --- | --- | --- | --- | --- | --- | --- | --- | --- |
| Cc1nnc(-c2cccc(-c3ccc(C(=O)NCC4CC4)cc3)c2)o1 | 2.8% | 3% | 6.39% | 0.21% | 1.06% | 3.15% | 5.04% | 4.33% | 14.8% | 3.05% |
| CC1=C(C(=O)Nc2ccc3[nH]nc(C)c3c2)C(c2ccc(C(F)(F)F)cc2)CC(=O)N1 (centres undefined) | 14.1% | 2.93% | 7.46% | 1.73% | 4.23% | 2.28% | 3.97% | 6.5% | 10.8% | 6.08% |
| CNC(=O)c1cncc(/C=C/c2ccccc2C)c1 | 2.09% | 1.38% | 1.83% | 0.2% | 0.92% | 1.99% | 3.1% | 5.39% | 12.3% | 5.07% |
| NS(=O)(=O)c1ccc(N/N=C2\C(=O)Nc3ccc(C(=O)NCc4ccncc4)cc32)cc1 | 3.91% | 2.11% | 9.79% | 1.01% | 11.3% | 2.69% | 8.09% | 35.3% | 75.7% | 38.4% |
| CS(=O)(=O)Nc1ccc(-c2ccc3c(NC(=O)C4CC4)n[nH]c3c2)cc1 | 4.08% | 1.29% | 6.04% | -0.26% | 2.94% | 2.37% | 2.73% | 2.08% | 7.33% | 1.51% |
| COc1ccc(Nc2ncc(-c3ccccc3)o2)cc1OC | 5.65% | 8.15% | 12% | 9% | 10.9% | 0.67% | 2.48% | 8.4% | 38.4% | 7.94% |
| COc1c(C(N)=O)cc(-c2ccc(Cl)cc2)cc1-c1ccc(S(N)(=O)=O)cc1 | 0.31% | 3.11% | 4.97% | -0.92% | -0.01% | 3.75% | 8.4% | 1.76% | 2.57% | 0.69% |
| CN(C)CCNC(=O)Nc1ccc(N(C)c2ccnc(Nc3ccc(CS(C)(=O)=O)cc3)n2)cc1 | 2.89% | 2.86% | 5.24% | 1.37% | 1.57% | 2.66% | 4.33% | 1.56% | 4.32% | 0.61% |
| CCS(=O)(=O)c1ccc(OC)c(Nc2ncc(-c3cccc(C(C)=O)c3)o2)c1 | 5.96% | 6.12% | 35.4% | 4.09% | 33.2% | 2.2% | 5.6% | 3.75% | 11.3% | 4.38% |
| O=C(Nc1n[nH]c2nnc(-c3cccnc3)cc12)C1CC1 | 1.3% | 73.8% | 93.2% | 69.1% | 81% | 20.6% | 75% | 80.5% | 82.4% | 80% |
| NC(=O)c1ccc2c(-c3ccnc(NCCCO)n3)c(-c3ccc(F)cc3)nn2c1 | 2.71% | 7.25% | 8.12% | 5.14% | 5.25% | 3.28% | 5.26% | 3.74% | 19.6% | 7.03% |
| CN1CCN(Cc2ccc(-c3cc4ncnc(Nc5ccc(OCc6cccc(F)c6)c(Cl)c5)c4s3)o2)CC1 | 0.78% and 2.08% | 2.29% and 3.65% | 3.25% and 6.67% | -1.48% and 1.67% | -0.65% and 3.95% | 2.17% and 3.19% | 1.22% and 4.53% | 4.34% and 12.6% | 3.93% and 13.7% | 2.82% and 10.6% |
| COc1ccccc1-c1cc(/C=C2\C(=O)Nc3ncc(Br)cc32)cc(Br)c1O | 9.88% | 2.51% | 11.2% | 0.86% | 4.16% | 3.68% | 4.79% | 4.73% | 10% | 5.17% |
| Cc1c2ccc(N(C)c3ccnc(Nc4cccc(S(N)(=O)=O)c4)n3)cc2nn1C | 1.11% | -1.03% | 1.54% | -3.31% | -2.73% | 2.38% | 2.71% | -0.44% | 6.37% | -0.25% |
| CCS(=O)(=O)c1ccc(OC)c(Nc2ncc(-c3cccc(F)c3)o2)c1 | 12.1% | 4.83% | 26% | 0.76% | 12.2% | 5.21% | 13.7% | 2.67% | 5.61% | 2.72% |
| CNC(=O)c1ncccc1Nc1nc(Nc2cc3c(cc2OC)CCCN3C(=O)CN(C)C)nc2[nH]ccc12 | 4.34% | 3.21% | 12.5% | 0.36% | 8.48% | 3.42% | 8.03% | 7.2% | 15.6% | 6.12% |
| CS(=O)(=O)CCNCc1ccoc1-c1ccc2ncnc(Nc3ccc(OCc4ccccc4)cc3)c2c1 | -0.94% | 1.18% | 2.26% | -1.48% | -0.06% | 0.79% | -1.66% | 4.65% | 5.47% | 2.8% |
| Cn1c(-c2nonc2N)nc2cnccc21 | 7.43% | 25.1% | 69.3% | 11.7% | 51.4% | 2.37% | 10.1% | 10.1% | 52.1% | 5.71% |
| COc1cccc(Nc2nccc(-c3cnn4ncccc34)n2)c1 | 65.3% | 77.4% | 88.3% | 81.5% | 90% | 5.88% | 37.6% | 60.7% | 79.5% | 59.7% |
| CCOc1ccc2c(-c3ccnc(Nc4cc(OC)cc(C(F)(F)F)c4)n3)cnn2n1 | 21.8% | 5.33% | 21.6% | 8.29% | 38.8% | 1.12% | 5.62% | 9.42% | 30.3% | 9.12% |

| Compound | inhibition [1] | inhibition [2] | inhibition [3] | inhibition [4] | inhibition [5] | inhibition [6] | inhibition [7] | inhibition [8] | inhibition [9] | inhibition [10] |
| --- | --- | --- | --- | --- | --- | --- | --- | --- | --- | --- |
| CN1CCC(C(=O)Nc2n[nH]c3nc(-c4ccc(O)cc4)c(Br)cc23)CC1 | 3.67% and 4.52% | 9.4% and 10.2% | 43.4% and 51.8% | 29.6% and 27.7% | 66.8% and 67% | 6.68% and 6.28% | 33.7% and 34% | 78.2% and 80.5% | 83.2% and 81.7% |  |
| CC(C)c1ccc(-c2cc(-c3c[nH]nc3-c3ccccn3)ccn2)cc1 | 0.76% | 0.59% | 2.33% | 0.57% | 1.3% | 0.98% | 0.3% | 0.61% | 2.95% | -0.15% |
| CCn1c(-c2nonc2N)nc2cncc(C(=O)NCCNC)c21 | 9.74% | 20.8% | 72.4% | 9.71% | 54.7% | 7.99% | 37.2% | 10.2% | 49.7% | 6.83% |
| Nc1nonc1-c1nc2cnccc2n1C1CC1 | 2.54% and -2.2% | 22% and 20.1% | 65.5% and 61.9% | 13.7% and 10.7% | 55.7% and 52.9% | 4.16% and 3.22% | 19.6% and 19.7% | 25% and 21.2% | 70.2% and 63.7% | 21.5% and 17.6% |
| COc1cc2c(cc1Nc1nc(Nc3cccc(F)c3C(N)=O)c3cc[nH]c3n1)N(C(=O)CN1CCN(C(C)C)CC1)CC2 | 1.39% | 1.82% | 10.2% | 3.8% | 9.06% | 2.66% | 5.93% | 1.62% | 2.06% | 0.46% |
| N#Cc1ccc2c(-c3ccnc(NC4CC4)n3)c(-c3ccc(F)cc3)nn2c1 | -0.84% | 1.91% | 0.14% | -0.4% | -2.94% | 0.64% | -0.6% | 5.27% | 24.3% | 8.49% |
| Nc1nccc(-c2c(-c3ccc(F)cc3)ncn2C2CCNCC2)n1 | 1.14% and 2.38% | 0.55% and 2.23% | 3.87% and 4.35% | 2.09% and 2.37% | 5.26% and 3.56% | -3.5% and -0.2% | 1.66% and -0.95% | 0.13% and 1.29% | 2.91% and 3.54% | -1.49% and 2.54% |
| Cc1cc(O)cc(C)c1/C=C/c1cncc(C(=O)OC(C)(C)C)c1 | 6.2% | 5.61% | 8.73% | 3.58% | 7.3% | 1.52% | 3.56% | 4.43% | 8.44% | 4.6% |
| FC(F)(F)CNc1nccc(-c2cnn3ncccc23)n1 | 2.91% | 14.6% | 60.1% | 16.1% | 59% | 2.04% | 14.3% | 3.64% | 7.01% | 2.33% |
| CC1=C(C(=O)Nc2ccc3[nH]ncc3c2)C(c2ccc(F)cc2)N=C(c2ccc(C(F)(F)F)nc2)N1 (centres undefined) | 2.08% | 1.92% | 2.39% | 1.23% | 1.37% | 1.37% | 1.27% | 1.54% | 4.37% | 1.95% |
| N#Cc1cccc(Nc2ncc(-c3ccccc3)o2)c1 | 1.97% | 1.47% | 5.95% | -0.09% | 3.53% | 0.71% | 2.45% | 5.76% | 25.6% | 2.85% |
| c1cnn2ncc(-c3ccnc(NCCCN4CCOCC4)n3)c2c1 | 0.72% | 6.3% | 33.9% | 6.84% | 40.3% | 1.99% | 5.39% | 2.46% | 13.1% | 1.44% |
| COC(=O)Nc1nc2ccc(Oc3ccc(NC(=O)Nc4cc(C(F)(F)F)ccc4F)cc3)cc2s1 | 0.05% | 0.96% | 2.5% | 1.09% | 2.02% | -0.29% | 0.21% | 0.71% | 4.01% | -0.46% |
| NS(=O)(=O)c1ccc(N/N=C2\C(=O)Nc3cccc(CCc4ccncc4)c32)cc1 | 1.36% | 1.69% | 4.28% | 1.6% | 6.1% | -0.67% | -1.25% | 49.5% | 68% | 34.1% |
| CC1(C)CC(n2cnc(-c3ccc(F)cc3)c2-c2ccnc(N)n2)CC(C)(C)N1 | 1.38% | 1.54% | 5.47% | 0.78% | 1.31% | 0.23% | -0.37% | 1.97% | 5.81% | 1.6% |
| Fc1cccc(COc2ccc(Nc3ncncc3C#Cc3ccccc3)cc2Cl)c1 | 2.05% | 2.88% | 5.18% | 0.4% | 1.45% | 3.74% | 4.05% | 3.26% | 4.91% | 2.3% |
| O=C(O[C@H]1CN[C@H](C#Cc2cc3ncnc(Nc4ccc5c(ccn5Cc5cc(F)ccc5F)c4)c3s2)C1)N1CCOCC1 | 1.89% | 2.29% | 4.73% | 0.4% | -1.92% | 3.27% | 2.77% | 3.38% | 6.08% | 1.76% |
| O=C(O[C@H]1CN[C@H](C#Cc2cc3ncnc(Nc4ccc5c(cnn5Cc5ccccc5)c4)c3s2)C1)N1CCOCC1 | -0.49% | -4.04% | -3.74% | -1.09% | -0.85% | -0.74% | -3.59% | 1.95% | 3.19% | 1.44% |
| CCN1CCC(C(=O)Nc2n[nH]c3nnc(-c4cccc(F)c4F)cc23)CC1 | 0.77% | 14.4% | 61% | 12.9% | 54.3% | -0.03% | 2.26% | 85.3% | 89.9% | 80.9% |
